# Measurements taken from the OligoGym collection.
# Experiments:
# Test in all cases: pooled miR-30 sensor sort-seq; sequence = guide strand
# Details in all cases: shRNA
# [1] = target: PRSS27
# [2] = target: PSKH2
# [3] = target: PSMC1
# [4] = target: PSMB6
# [5] = target: PSMD14
# [6] = target: PTBP2
# [7] = target: PYROXD1
# [8] = target: RAB11A
# [9] = target: RAD9A
# [10] = target: RBM28
# [11] = target: RBFOX1
# [12] = target: RBM12B
# [13] = target: RBM15B
# [14] = target: RBMY1E
# [15] = target: RDH8
# [16] = target: RET
# [17] = target: REST
# [18] = target: REPS2
# [19] = target: RERG
# Also: reference of the scale not given here.
sequence,measurement,setting,value
TTGCTGTAGAGCAGGTTGCACT,sensor-assay potency score (higher = more potent),[1],-1.36
TTGGTAGCCAAACTCGGTGTCT,sensor-assay potency score (higher = more potent),[1],-0.152
TTGCCTTTCAGAATCTTCCTGT,sensor-assay potency score (higher = more potent),[2],0.856
TTGGTTTTGACCTTCGTGCTTG,sensor-assay potency score (higher = more potent),[2],0.0948
TTACCATGTAAACTTGATCCTC,sensor-assay potency score (higher = more potent),[2],-0.301
TAATGGTTTCATTTGTTCCTGA,sensor-assay potency score (higher = more potent),[3],-0.172
TTTTCGACTCTTCACCTGGATG,sensor-assay potency score (higher = more potent),[2],-1.22
AATGCTGTGGAAACCGAGCTGG,sensor-assay potency score (higher = more potent),[4],-0.331
TATCGGTAACACATCTCCTTAA,sensor-assay potency score (higher = more potent),[4],-0.95
TTTGTCTATAAAGTCCTTCGCC,sensor-assay potency score (higher = more potent),[2],-0.325
TAGCCATAGATGTAGGAGCTCC,sensor-assay potency score (higher = more potent),[4],-0.837
TTAGCAACATCTTCTGTTCCAG,sensor-assay potency score (higher = more potent),[5],0.0236
TTAAATTTTGCATCAGTACAGG,sensor-assay potency score (higher = more potent),[4],-0.777
AAATTTTCGACTCTTCACCTGG,sensor-assay potency score (higher = more potent),[2],0.215
AAATTTAGCAACATCTTCTGTT,sensor-assay potency score (higher = more potent),[5],0.377
AACTTCAGTAATTTTAACCGGC,sensor-assay potency score (higher = more potent),[3],0.102
TTGTCCTTGTCATCCTTCTTGC,sensor-assay potency score (higher = more potent),[3],-0.829
TTGTCAGTCACTCGATTGGCGA,sensor-assay potency score (higher = more potent),[4],-1.6
TTGTTCTGGAGTCCGCCCCCAG,sensor-assay potency score (higher = more potent),[4],-1.38
TTGAGCAGGACCGAGCAGCCAG,sensor-assay potency score (higher = more potent),[3],-1.07
TAGTTTGTCTATAAAGTCCTTC,sensor-assay potency score (higher = more potent),[2],-0.109
TAATTCTCTCTAACTTCAGTAA,sensor-assay potency score (higher = more potent),[3],-0.505
AATATCTGCATAGGTCTCCTGG,sensor-assay potency score (higher = more potent),[3],-0.497
TTCAATGCTGTGGAAACCGAGC,sensor-assay potency score (higher = more potent),[4],-0.63
TAACATTTTTAACAGTGCCAGG,sensor-assay potency score (higher = more potent),[5],-1.43
TTGCCTTGATGTCAGCACCAGA,sensor-assay potency score (higher = more potent),[3],-0.927
TAGAAGACTGTGCAGATCCAGG,sensor-assay potency score (higher = more potent),[2],-0.858
TATCTTCTTCTTCTACAGCCTT,sensor-assay potency score (higher = more potent),[5],-0.722
TCGTGAATAGGTGTCAGCTTGT,sensor-assay potency score (higher = more potent),[4],-0.101
TTGTCTATAAAGTCCTTCGCCA,sensor-assay potency score (higher = more potent),[2],-0.69
TTGTGGTTGAGCAGGACCGAGC,sensor-assay potency score (higher = more potent),[3],-1.36
TAGCTTGGAACACTGGATCAAC,sensor-assay potency score (higher = more potent),[5],-0.999
TTTCTTGTCCTTGTCATCCTTC,sensor-assay potency score (higher = more potent),[3],0.111
TAGCAACATCTTCTGTTCCAGT,sensor-assay potency score (higher = more potent),[5],-0.472
TTTAATTCTCTCTAACTTCAGT,sensor-assay potency score (higher = more potent),[3],-0.456
TCAGCTTGTCAGTCACTCGATT,sensor-assay potency score (higher = more potent),[4],-0.432
TTTGTGAGAATAATGTGACTTA,sensor-assay potency score (higher = more potent),[2],0.516
TTCAGCAGTTCCAACATTGTTC,sensor-assay potency score (higher = more potent),[3],-0.616
ATCTTCTTCTTCTACAGCCTTA,sensor-assay potency score (higher = more potent),[5],-0.913
TTGACCTTCGTGCTTGGCCCAA,sensor-assay potency score (higher = more potent),[2],-1.26
TAGGTAGCATCAACATAGCCAT,sensor-assay potency score (higher = more potent),[4],-0.545
TTGCAGACACTCTTCCTTGGTC,sensor-assay potency score (higher = more potent),[4],-0.171
TACCATGTAAACTTGATCCTCA,sensor-assay potency score (higher = more potent),[2],0.763
GTATCGGTAACACATCTCCTTA,sensor-assay potency score (higher = more potent),[4],-1.65
TAACCATAGTAATAGCTGCTTC,sensor-assay potency score (higher = more potent),[6],-0.782
TTAAAGTAAAATACAACCGATT,sensor-assay potency score (higher = more potent),[7],-0.766
TTAATTCATGATCTGAACCTAA,sensor-assay potency score (higher = more potent),[7],-0.379
TATATTTAAATCTCAGACCTGG,sensor-assay potency score (higher = more potent),[8],0.396
TTCATCAGGATCTTACAGCGCA,sensor-assay potency score (higher = more potent),[9],0.0418
TTTTGAACTGAACAAAACCAAA,sensor-assay potency score (higher = more potent),[10],-1.7
TTTTGTTTGAGACTTGCACAGC,sensor-assay potency score (higher = more potent),[10],-0.43
TTTAATATCCAACTGATCTTAC,sensor-assay potency score (higher = more potent),[11],-0.633
TAATTGAAGAGCCATATCCAGA,sensor-assay potency score (higher = more potent),[12],-1.22
TTGCACAGCTTTATCCTCTTGC,sensor-assay potency score (higher = more potent),[10],0.184
TAAGAGGACCGCATAGCCGTTG,sensor-assay potency score (higher = more potent),[13],-0.808
TTATACTGTATCGAAACTGAAT,sensor-assay potency score (higher = more potent),[12],-1.19
TTGCTGAGGGAGTTGCTGCTGG,sensor-assay potency score (higher = more potent),[13],-0.717
TTGAGGTCTCGCATCACTCTAC,sensor-assay potency score (higher = more potent),[10],-0.147
TTATATTGTTCGACCAGCTGGT,sensor-assay potency score (higher = more potent),[10],0.168
TTGACCAAACATTTGTCTGAGG,sensor-assay potency score (higher = more potent),[11],-0.662
TTTCTTGGCAACAGTCACGTTG,sensor-assay potency score (higher = more potent),[10],-0.362
TACACATGAGGACTTAACCTAT,sensor-assay potency score (higher = more potent),[11],-0.971
TAATAGGAGTTACTCTACCTGA,sensor-assay potency score (higher = more potent),[12],-0.42
TTACATAATATAGCACTCTGGA,sensor-assay potency score (higher = more potent),[11],-0.421
TATAGGCAAAGCTATCTCCTTT,sensor-assay potency score (higher = more potent),[13],-0.598
TTGTGACACAAACATGACGCTG,sensor-assay potency score (higher = more potent),[13],-1.03
ATTTTTGTGAAACATGTCCGGG,sensor-assay potency score (higher = more potent),[12],-0.845
TTGACGTGATCAATGGTCCGAA,sensor-assay potency score (higher = more potent),[13],0.476
TTAAGTGAACATAAAATCCAAG,sensor-assay potency score (higher = more potent),[12],-0.9
TTTTATTTGTCATTACACGTGC,sensor-assay potency score (higher = more potent),[11],0.123
TAGTCTTCTGCATTTCTGCCTT,sensor-assay potency score (higher = more potent),[12],-0.412
TTGTCATCTACAGCCTTTGGGA,sensor-assay potency score (higher = more potent),[10],-0.978
TTATTTGTCATTACACGTGCTG,sensor-assay potency score (higher = more potent),[11],0.199
TATGACATTTAAGACCTCCTGA,sensor-assay potency score (higher = more potent),[12],0.971
TAAGTCTTAATAACACCTCTGT,sensor-assay potency score (higher = more potent),[12],0.203
TCCACTAGTAGCACTCAGCAGC,sensor-assay potency score (higher = more potent),[10],-1.24
TTTAAAATAACTGCTTTTGTGA,sensor-assay potency score (higher = more potent),[13],-0.54
TAGATCTTTAATAGCAGCCATA,sensor-assay potency score (higher = more potent),[12],-1.64
TGTGACACAAACATGACGCTGG,sensor-assay potency score (higher = more potent),[13],0.96
TTTTGTGACACAAACATGACGC,sensor-assay potency score (higher = more potent),[13],0.652
TATCTCTCTCTAGTGACCCTGA,sensor-assay potency score (higher = more potent),[12],0.0397
TTTTTCAACACCAGAAGCCCAT,sensor-assay potency score (higher = more potent),[13],0.0926
TTCTTCACCTTCGTCGTCTGAA,sensor-assay potency score (higher = more potent),[10],-0.116
TTGTCTGAGGTCCGGATCCCGG,sensor-assay potency score (higher = more potent),[11],-1.44
TTTTTATTCATTATCTAGCATC,sensor-assay potency score (higher = more potent),[11],-0.945
TTTGACGTGATCAATGGTCCGA,sensor-assay potency score (higher = more potent),[13],0.695
TAAGTCTTGAAGATTACCGATG,sensor-assay potency score (higher = more potent),[12],-1.18
TCGTGTGACCTCGTCAAGCTTG,sensor-assay potency score (higher = more potent),[13],-1.02
TTTTTGTGAAACATGTCCGGGC,sensor-assay potency score (higher = more potent),[12],0.0214
TTCCACCATAGGACATCCGAGG,sensor-assay potency score (higher = more potent),[14],-1.61
TTGAGCTACCACATGCTTCACG,sensor-assay potency score (higher = more potent),[14],-0.607
TTGGTGTCAAAGACATTCTGCA,sensor-assay potency score (higher = more potent),[15],0.0313
TTGAACTCCACCACGGCGCTGG,sensor-assay potency score (higher = more potent),[16],0.715
TTGAACTGTAAATATCTGGAGC,sensor-assay potency score (higher = more potent),[17],-0.111
TTATCCTCATCGTCCATTCTTT,sensor-assay potency score (higher = more potent),[18],-0.725
TACAATTTGATGACATGTGGGT,sensor-assay potency score (higher = more potent),[16],0.209
TTAAGCATATCTGAAAACCAAA,sensor-assay potency score (higher = more potent),[16],-1.63
TTAATTTGCTTGTCTTTTGGAC,sensor-assay potency score (higher = more potent),[19],-0.0136
TTGCCCTGCACCATCCTCCGGC,sensor-assay potency score (higher = more potent),[19],-0.458
AACAACTTCATCATCGATGGTT,sensor-assay potency score (higher = more potent),[19],-0.0718
TAGAGTTCCTTCTATTTCCTGT,sensor-assay potency score (higher = more potent),[19],0.463
TTGGTCTTCGAGCTCTTGCCTT,sensor-assay potency score (higher = more potent),[17],-0.836
TTGACATGCGTGGTGGAGCTGC,sensor-assay potency score (higher = more potent),[19],-0.453
TTTGACACAGTCAAACATCTAT,sensor-assay potency score (higher = more potent),[18],-0.0627
TTTCTTAGCACTGTGAACTCTG,sensor-assay potency score (higher = more potent),[17],0.443
TAAACATCTCGGGACAAGCCGA,sensor-assay potency score (higher = more potent),[16],-0.999
TTCTACATCTTCTACTAGCATT,sensor-assay potency score (higher = more potent),[19],-1.27
TAAATATGGAATCTGAACCTTA,sensor-assay potency score (higher = more potent),[18],-0.238
TAGAGTTTGTTTTCAATCCATG,sensor-assay potency score (higher = more potent),[16],-0.723
TTTGATCTCATCTAGGATGTTC,sensor-assay potency score (higher = more potent),[19],0.194
TTTTCTGGTCTGAATTTCCTAC,sensor-assay potency score (higher = more potent),[18],-0.484
TATCTGAACAGGCTCCTTCTGG,sensor-assay potency score (higher = more potent),[17],-0.749
TTGGGTCTCCACAACATCGCAG,sensor-assay potency score (higher = more potent),[16],-0.15
TATCTTAACAGGTTCCTTCTGG,sensor-assay potency score (higher = more potent),[17],0.123
TAATTCTACATCTTCTACTAGC,sensor-assay potency score (higher = more potent),[19],-0.25
TTTCACTTTTGAGACATCCATT,sensor-assay potency score (higher = more potent),[17],-1.15
TCTTCTGTGCTAACCTGCCTGG,sensor-assay potency score (higher = more potent),[19],-0.541
ATTGACATAGTACTCGCGCTGT,sensor-assay potency score (higher = more potent),[18],0.431
TTAGACACATTTATTCAGCTGT,sensor-assay potency score (higher = more potent),[19],0.3
TTTGCTGTAATCTTTTCCCTTT,sensor-assay potency score (higher = more potent),[17],-0.0854
